Source: PubChem
A selection: hits, their analogues and other compounds. The true share with any hit is near 5.4%.
Calb FLC: C. albicans growth modulation with fluconazole | growth inhibition, % (no concentration beside the values) | actives 0.57% (n = 300,000) | C. albicans CaCi-2 (fluconazole-resistant clinical isolate) + fluconazole, Alamar Blue growth, 48 h;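 active = growth inhibition above about 58% in most replicates, limit read from the data, passing the limit was not always enough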;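 also: all wells also contain fluconazole at 8 µg/ml as a sub-toxic cotreatment; 0% = median of DMSO wells and 100% = median of geldanamycin control wells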
MPTP inh: inhibitors of mitochondrial permeability transition pore | actives 1.4% (n = 360,000) | inhibition, % at 10 µM | isolated mouse mitochondria, Ca2+ swelling absorbance, 30 min;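 active = inhibition of 50% or more, scaled per plate between neutral and stimulator controls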;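 also: 0% = DMSO wells given calcium and 100% = 1 mM EGTA wells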
Mdm2-MdmX inh: human Mdm2/MdmX binding inhibition; O15151+Q00987; inhibition, % at 8 µM; AID 485346; actives 3% (n = 330,000); SaOS-2 split-luciferase Mdm2/MdmX complementation, luminescence;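 active = inhibition of at least 50% at 8 µM in the primary screen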
Target sequence (O15151 whole entry, looked up): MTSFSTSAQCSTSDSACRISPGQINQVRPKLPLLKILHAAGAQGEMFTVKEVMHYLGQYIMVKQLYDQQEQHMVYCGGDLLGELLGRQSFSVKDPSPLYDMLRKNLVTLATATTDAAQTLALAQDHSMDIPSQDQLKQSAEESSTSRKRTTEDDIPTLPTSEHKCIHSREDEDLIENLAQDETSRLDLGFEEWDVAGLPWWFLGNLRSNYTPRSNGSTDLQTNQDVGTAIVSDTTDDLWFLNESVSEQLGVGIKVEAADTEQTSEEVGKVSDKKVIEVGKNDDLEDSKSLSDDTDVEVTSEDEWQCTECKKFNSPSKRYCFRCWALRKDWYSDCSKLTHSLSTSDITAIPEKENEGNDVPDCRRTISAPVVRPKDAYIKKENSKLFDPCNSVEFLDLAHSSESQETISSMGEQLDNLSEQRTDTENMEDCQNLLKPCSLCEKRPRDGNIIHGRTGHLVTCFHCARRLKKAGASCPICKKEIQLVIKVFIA
Target sequence (Q00987 whole entry, looked up): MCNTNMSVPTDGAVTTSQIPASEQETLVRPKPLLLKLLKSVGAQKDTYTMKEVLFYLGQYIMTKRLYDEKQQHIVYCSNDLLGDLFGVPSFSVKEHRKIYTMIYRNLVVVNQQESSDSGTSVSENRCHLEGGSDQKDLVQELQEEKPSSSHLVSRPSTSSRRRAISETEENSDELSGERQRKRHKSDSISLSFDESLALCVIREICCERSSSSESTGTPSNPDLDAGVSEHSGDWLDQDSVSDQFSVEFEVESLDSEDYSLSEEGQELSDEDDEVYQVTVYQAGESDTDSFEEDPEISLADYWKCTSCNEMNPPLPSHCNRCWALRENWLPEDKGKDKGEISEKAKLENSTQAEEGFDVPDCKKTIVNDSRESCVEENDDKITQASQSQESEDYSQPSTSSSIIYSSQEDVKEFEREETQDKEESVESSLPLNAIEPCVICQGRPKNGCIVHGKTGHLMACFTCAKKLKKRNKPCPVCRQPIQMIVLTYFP
SKKanGAS inh: inhibitors of SKKanGAS S. pyogenes growth in kanamycin (SK-promoter or general growth effect). BacTiter-Glo, 6 h. inhibition, % at 7.5 µM. actives 1.3% (n = 300,000);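 active = mean replicate score, as percent of positive control median, at least 50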;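 also: strain carries kanamycin resistance gene driven by streptokinase promoter and grows in 40 µg/ml kanamycin; loss of luminescence reflects streptokinase promoter inhibition or plain growth inhibition; 0% = median of DMSO wells and 100% = positive control at its reference dose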
Beta cell apopt: beta cell apoptosis inhibition | INS-1E cytokine-induced death, ATP luminescence, 48 h; percent of positive-control rescue, neutral wells zero | protection from apoptosis, % (no concentration beside the values) | actives 0.8% (n = 300,000);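 active = Every replicate reaches about 75%, or at least half do and their mean reaches it too, limit read from the data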;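 also: 0% = cytokine-treated negative control wells and 100% = positive control rescue; higher means more ATP so stronger rescue from cytokine killing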
CSC inhib: blocks cancer stem cells; actives 1.1% (n = 300,000); inhibition, % at 7.5 µM; AID 2717; cancer stem cell-like cells viability, luminescence; in the data active = inhibition above about 75%; tested in HMLE shEcad cells
Mdm2 MdmX conf: human Mdm2/MdmX binding inhibition, confirmed. luminescent assay. inhibition, % at 8 µM. actives 55% (n = 10,000). shares compounds with Mdm2-MdmX inh; in the data active = inhibition above about 40%
FLuc counter: inhibits full-length luciferase, flagging false Mdm2/MdmX hits; shares compounds with Mdm2-MdmX inh; actives 77% (n = 6,200); SaOS-2 full-length luciferase counterscreen, luminescence; inhibition, % at 8 µM;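 active = mean inhibition at 8 µM reaching about 37%, which flags the compound as non-specific, limit read from the data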;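 also: p53-null SaOS-2 cells with luciferase driven by a doxycycline-inducible promoter; compound on cells about two nights before reading with doxycycline added after day one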
An asterisk follows results filed as active; u = inconclusive; x = not tested or not shown; + = active, no number.

SMILES	Calb FLC	MPTP inh	Mdm2-MdmX inh	SKKanGAS inh	Beta cell apopt	CSC inhib	Mdm2 MdmX conf	FLuc counter
COc1cc(NC(=O)CSc2nc3[nH]ncc3c(=O)n2-c2ccc(Cl)cc2)cc(OC)c1	16	1	59*	17	x	15	25	x
C=CCNC(=O)COc1ccc(S(=O)(=O)N2CCCC2)cc1	24	-2	-24	-2	-1	-11	x	x
O=CC1=C(c2ccccc2)Oc2ccccc2O1	3	0	57*	8	52	62	8	x
O=C(Nc1nc(-c2ccccn2)cs1)c1cccc(-n2cnnn2)c1	-15	0	77*	53*	76*	32	69*	26
O=C(Nc1nc2ccc(S(=O)(=O)N3CCCC3)cc2s1)C1CCCCC1	-2	0	66*	11	7	58	57*	70*
COc1ccc(C(CCN2CCCC2)c2c(OC)cc(OC)c3c(-c4ccccc4)cc(=O)oc23)cc1 (stereo unspecified)	-21	0	38	20	4	3	x	x
CCc1nc2c(OCc3ccc(C#N)cc3)cccn2c1N(C)C(=O)c1ccc(C)cc1	x	0	x	x	x	x	x	x
CN(CC(=O)Nc1ccc(Cl)c(S(=O)(=O)N2CCOCC2)c1)C(=O)c1ccc(C#N)cc1	x	-1	-7	x	x	x	x	x
COc1ccc(C(=O)NNC(=O)c2ccc3ccccc3n2)cc1	x	-1	63*	x	59	49	53*	53*
Cc1[nH]c2ccccc2c1NC(=O)CN1CCN(c2cccc(C(F)(F)F)c2)CC1	x	-4	11	x	-10	x	x	x
CC(=O)n1cc(N(C(=O)CCl)c2ccc(C)cc2)c2ccccc21	32	1	99*	-5	-12	18	100*	52*
Cc1ccnc(NC(=O)CNC(=O)C23CC4CC(CC(C4)C2)C3)c1	-13	0	15	1	x	2	x	x
COc1ccc2c(c1)-c1c(ssc1=S)C(C)(C)N2S(=O)(=O)c1ccc(C)cc1	-1	3	58*	47	2	66	46*	61*
CCOc1cccc(/C=N/NC(=S)Nc2ccccc2[N+](=O)[O-])c1O	-20	11	85*	73*	70	40	83*	49*
O=C(O)c1ccc(CS(=O)(=O)Cc2ccccc2F)o1	-3	15	33	-2	-12	-14	x	x
CCOC(=O)C1CCN(C(=O)C(C)Oc2ccc(C(=O)c3ccccc3)cc2)CC1 (stereo unspecified)	x	0	10	x	0	x	x	x
CCCc1sc(N/N=C/c2ccccn2)nc1-c1ccc(F)cc1	18	2	69*	96*	91*	93*	36	45*
CCN(CC)c1ccc(N)cc1	x	49	80*	x	108*	23	15	x
COc1ccc(-n2cc(-c3ccccc3)c3c(N4CC(C)OC(C)C4)ncnc32)cc1 (stereo unspecified)	6	0	64*	15	9	69	50*	84*
O=C1N2CN(C(c3ccccc3)c3ccccc3)CN=C2SC1(CO)CO	-6	0	-10	6	x	-3	x	x
COc1ccccc1-c1cc(C(F)(F)F)nc(S(=O)(=O)CCCC(=O)N2CCOCC2)n1	-3	1	97*	-2	-9	82*	98*	1
CC(C)(C)c1ccc(S(=O)(=O)N(CCCN2CCOCC2)Cc2cccs2)cc1	-3	1	21	-4	6	x	x	x
COc1cc2c(cc1NC(=O)CSc1nnc(Cc3cccs3)n1C)oc1ccccc12	-11	-9	21	-1	-13	-9	x	x
CSc1nc2ccc(NS(=O)(=O)c3ccccc3F)cc2s1	30	0	9	3	-2	-3	x	x
N=c1n(CC(=O)c2ccc(Br)s2)c2ccccc2n1Cc1ccccc1	3	14	97*	6	26	25	62*	53*
SMILES	Calb FLC	MPTP inh	Mdm2-MdmX inh	SKKanGAS inh	Beta cell apopt	CSC inhib	Mdm2 MdmX conf	FLuc counter
CCOC(=O)c1sc2ncn(CC(=O)Nc3cc(C)on3)c(=O)c2c1C	x	1	55*	x	x	x	-10	x
O=C1c2cccc3c([N+](=O)[O-])ccc(c23)C(=O)N1c1nccs1	26	4	92*	4	9	79*	90*	27
COc1ccc(-c2nc(-c3ccc(NC(=O)c4ccc(Br)o4)cc3)no2)cc1OC	-3	0	78*	10	x	79*	-21	x
O=C1c2ccccc2S(=O)(=O)N1Cc1nnc(-c2ccccc2Br)o1	2	-1	x	4	x	x	x	x
COc1ccc(CNC(=O)CCNC(=O)N2CC(=O)Nc3ccccc32)cc1	x	-2	x	x	x	x	x	x
O=C(N/C(=C\c1ccco1)C(=O)N1CCC(O)CC1)c1ccccc1	13	0	13	-5	2	-3	x	x
Cc1cccc(NC(=O)CCC(=O)N/N=C/c2cc([N+](=O)[O-])ccc2O)c1	u	2	17	-28	10	9	x	x
Cc1[nH]n(-c2ccccc2)c(=O)c1/C=N/NC(=O)c1cccc([N+](=O)[O-])c1	x	4	52*	x	-2	5	44*	6
CN(C)S(=O)(=O)c1ccc(Cl)c(C(=O)NCC2CCCCC2)c1	-14	0	-20	1	-6	4	x	x
O=C(NCCCc1ccccc1)c1c(O)nc2sccn2c1=O	-23	1	75*	5	x	-10	57*	52*
CCn1c(=O)c(C(=O)NCc2ccc(Cl)cc2)c(O)c2ccccc21	-6	3	8	1	x	x	x	x
CCOC(=O)c1sc(N)c(C(=O)Nc2ccccc2OC)c1C	16	2	56*	3	15	59	65*	57*
COc1cc(SC#N)ccc1N=Cc1c(C)[nH]n(-c2ccc(C)c(C)c2)c1=O	11	4	87*	5	79*	97*	91*	52*
Cc1cc(C)n(-c2nc(N(C)C)nc(N(C)C)n2)n1	3	-1	9	2	-4	-4	x	x
Cn1cc(C[C@H](NC(=O)OC(C)(C)C)C(=O)N[C@@H](CO)Cc2ccccc2)c2ccccc21	-1	0	-4	7	7	4	x	x
COc1ccccc1OCC(=O)N/N=C/c1c(O)ccc2ccccc12	-13	2	82*	32	2	48	78*	28
CC(=O)c1ccc(OCc2cc(C(=O)N3CC[C@@H]4CCCC[C@H]4C3)no2)cc1	6	1	-82	9	-2	-13	x	x
O=C(N/N=C/c1cc(Br)cc([N+](=O)[O-])c1O)c1ccc(NC(=O)c2ccc(F)cc2)cc1	8	17	56*	59*	46	42	37	60*
